ABCB6 inh 2 – ABCB6 transporter inhibitors, primary screen, K562-ABCB6 cells, flow cytometry, MLPCN library; ATP-binding cassette sub-family B member 6 (Homo sapiens), Q9NP58; fluorescence ratio to DMSO, % at 10 µM; AID 602162, 2011; K562-ABCB6 porphyrin accumulation, 1 h; stronger effect = lower value; actives 0.19% (n = 360,000);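 active means fluorescence ratio to DMSO below 75%, the collection mean minus 3 SD; inconclusive means too few cells collected in the well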;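 further: signal is porphyrin accumulated inside mitochondria; lower ratio means ABCB6 inhibition with less porphyrin fluorescence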
Target sequence (Q9NP58 whole entry, looked up): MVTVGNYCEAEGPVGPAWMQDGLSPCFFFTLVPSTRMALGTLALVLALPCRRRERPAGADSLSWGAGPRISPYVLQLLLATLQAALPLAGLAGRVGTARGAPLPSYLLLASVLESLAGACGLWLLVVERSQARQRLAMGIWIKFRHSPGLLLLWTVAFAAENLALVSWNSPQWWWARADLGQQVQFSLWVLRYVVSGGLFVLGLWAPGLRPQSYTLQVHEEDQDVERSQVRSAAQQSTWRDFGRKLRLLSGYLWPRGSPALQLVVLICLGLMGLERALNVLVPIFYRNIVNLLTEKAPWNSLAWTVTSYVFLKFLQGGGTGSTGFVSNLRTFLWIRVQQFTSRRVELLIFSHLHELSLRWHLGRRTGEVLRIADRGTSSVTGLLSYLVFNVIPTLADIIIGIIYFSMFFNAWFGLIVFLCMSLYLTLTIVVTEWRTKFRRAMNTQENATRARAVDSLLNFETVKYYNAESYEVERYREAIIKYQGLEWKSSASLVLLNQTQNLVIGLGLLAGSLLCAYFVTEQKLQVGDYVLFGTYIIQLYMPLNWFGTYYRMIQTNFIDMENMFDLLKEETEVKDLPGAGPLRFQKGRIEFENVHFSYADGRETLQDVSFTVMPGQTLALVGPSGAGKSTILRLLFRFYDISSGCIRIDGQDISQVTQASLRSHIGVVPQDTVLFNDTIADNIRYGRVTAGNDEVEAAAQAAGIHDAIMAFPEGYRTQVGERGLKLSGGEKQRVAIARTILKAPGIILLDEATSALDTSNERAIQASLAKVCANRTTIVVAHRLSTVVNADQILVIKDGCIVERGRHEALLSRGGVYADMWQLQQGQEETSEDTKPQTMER
PHOSPHO1 block – PubChem AID 1565; recombinant PHOSPHO1, absorbance phosphatase assay; actives 1.1% (n = 290,000); inhibition, % at 13.3 µM; in the data active means inhibition above about 60%
MLLE-PAM2 inh – inhibitors of PABP1 MLLE–PAM2 peptide binding, primary screen, biochemical, fluorescence polarization, FITC-PAM2, GST-MLLE. actives 0.36% (n = 360,000). Polyadenylate-binding protein 1 (Homo sapiens), P11940. inhibition, % at 20 µM; in the data active means inhibition above about 35%, passing the limit was not always enough
PABP polyA inh – PABP poly(A) RNA binding inhibitors, primary screen, biochemical, fluorescence polarization, uHTS | Polyadenylate-binding protein 1 (Homo sapiens), P11940 | actives 1% (n = 290,000) | calls only at 35 µM;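 further: calls also rest on retests at 20 µM and on dose response follow-up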
eIF4H FP inh – human eIF4H binding inhibitors, primary screen, translation initiation inhibitor project, biochemical, uHTS, fluorescence polarization; eIF4H fluorescence polarization binding assay; AID 2012, 2009; actives 0.94% (n = 290,000); inhibition, % at 35 µM;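 further: calls also rest on retests at 20 µM and on dose response follow-up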
AI-2 QS mod – Vibrio harveyi AI-2 quorum sensing modulators, primary screen, JMH597 strain, luminescence/OD600 ratio; Vibrio harveyi JMH597 AI-2 luminescence/OD600 ratio, 9 h; stronger effect = lower value; strain lacks LuxN and CqsS sensors; 0 = neutral-control median; activity change, % at 7.5 µM; actives 0.4% (n = 300,000); AID 2094, 2009; in the data active means activity change below about -75%, passing the limit was not always enough; inconclusive means no clear call, values can overlap the other calls;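 further: luminescence divided by OD600 gain over 9 h not by final OD600 alone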
Numbers stand for hits; – = inactive; ? = inconclusive; · = no result shown; + = active, no number. Rows were chosen to be rich in hits. Some 2.6% of all compounds tested hit in one or more screens of this group. Unless noted, how the calls were made is not given here.

SMILES | ABCB6 inh 2 | PHOSPHO1 block | MLLE-PAM2 inh | PABP polyA inh | eIF4H FP inh | AI-2 QS mod
CC(=O)N1c2ccc(S(=O)(=O)N3CCCC3C(=O)Nc3ccc(C)cc3)cc2CC1C (stereo not given) | – | – | – | + | – | –
CCn1nccc1NC(=O)c1csc([C@@H]2O[C@H](CO)[C@H](O)[C@H](O)[C@H]2O)n1 | – | · | – | · | · | ·
Cc1noc(C)c1S(=O)(=O)Nc1ccc2c(c1)C(=O)N([C@@H](C)CO)C[C@H](C)[C@@H](CN(C)Cc1ccc(C(F)(F)F)cc1)OCCCC[C@H](C)O2 | – | · | – | · | · | ·
COc1cc(F)ccc1-c1csc(C(O)c2ccc(F)cc2)n1 (stereo not given) | – | · | – | · | · | ·
Cn1cnnc1SCc1ccccc1 | – | – | – | – | – | –
CSC1=NC=C(C#N)C2=NC(c3c(Cl)cccc3Cl)NN12 (stereo not given) | – | · | – | · | · | ·
COc1ccc2cc(C(=O)C3CCCN(Cc4cnc(N5CCOCC5)s4)C3)ccc2c1 (stereo not given) | – | 60 | – | – | – | –
Cc1cccc(N2CCN(Cc3nc(CC4CC4)no3)CC2)n1 | – | 60 | – | – | – | ?
CSCCC(NC(N)=O)C(=O)Nc1cccc(C#N)c1 (stereo not given) | – | – | – | – | 52.7 | –
Cc1ccc(-c2nc3c4ccccc4ccn3c2Cc2ccccc2C(F)(F)F)cc1 | – | · | · | · | · | ·
COc1ccc(OC)c(CN2CCN(C(=O)c3ccc(S(=O)(=O)N4CCCCCC4)cc3)CC2)c1 | – | · | – | · | · | ·
Cc1ccc(C(=O)NCCCNCCCN(C)C)cn1 | – | – | – | + | 67.6 | –
COc1ccc(/C=N/Nc2ccccn2)c(OC)c1OC | – | – | – | + | 1.9 | –
COc1ccc(CNC(=O)COC(=O)c2ccc(OCc3c(C)noc3C)cc2)cc1OC | – | – | – | – | 90.1 | –
C/C=C(\C)C(=O)NCCN1C2=NC[C@H](C(C)C)N2C[C@H]1Cc1ccc(O)cc1 | – | – | – | – | – | –
COc1cc(OCC(=O)NC(C)C)cc2c1C(=O)O[C@@H](C)CCCC(=O)CCCCC2 | – | – | – | – | – | –
COC(=O)CC(=O)CSc1nc2c(cc1C#N)CCC2 | – | – | – | – | – | –
O=C(O)c1ccccc1C(=O)Nc1ccc(Oc2cccc3ccccc23)cc1 | – | – | – | – | – | –
COc1ccc(C2Nc3cccc(O)c3C(=O)N2Cc2ccccc2)cc1COc1ccc(NC(C)=O)cc1 (stereo not given) | – | · | – | · | · | ·
O=c1[nH]c(CN2CCOCC2)nc2ccccc12 | – | – | – | – | – | –
Cc1cc(=O)oc2c(CN3CCC(C)CC3)c(O)c(Cl)cc12 | – | – | 51.2 | ? | ? | –
N#C/C(=C\c1ccc(-c2ccc(C(=O)O)cc2)o1)C(=O)Nc1ccc(F)cc1 | – | – | – | + | 87 | –
COc1ccccc1N(C)c1cc2c(c3c1ccn3C)C1CCC2O1 (stereo not given) | – | · | – | · | · | ·
O=C1NC[C@@H](CCCCN2C[C@H](Cc3ccccc3)N(Cc3ccccc3)C(=O)C2=O)N(Cc2ccccc2)C1=O | – | · | · | · | · | ·
Cc1cc2nc(C(C)(C)C)c(CC3CCCCC3)n2c(C)c1Br | – | · | · | · | · | ·
SMILES | ABCB6 inh 2 | PHOSPHO1 block | MLLE-PAM2 inh | PABP polyA inh | eIF4H FP inh | AI-2 QS mod
CN(C)CCCNCCCNC(=O)c1ccccn1 | – | – | – | – | – | –
CS(=O)CC(O)(c1ccc(F)cc1)C1CC1 (stereo not given) | – | · | – | · | · | ·
CN1CCN(C(=O)C2CCCN(S(=O)(=O)c3ccc(Cl)cc3)C2)CC1 (stereo not given) | – | 65 | – | – | – | –
CN(C)CCCNC(=O)c1ccc(=O)[nH]n1 | – | – | – | + | 91.1 | –
O=C(N/N=C/c1sc(=O)[nH]c1-[n+]1ccc2ccccc2c1)c1ccccc1[O-] | – | – | – | · | · | –
COC(=O)CCC/C=C1/SCC(NC(=O)c2ccccc2)C1=O (stereo not given) | – | 64 | – | – | – | –
Cc1cccc(NC(=O)C(NS(=O)(=O)c2ccc3c(c2)CCC(=O)N3)c2ccccc2)n1 (stereo not given) | – | – | 44 | – | – | –
N#CC1=C2SCN(Cc3ccco3)CN2C(=O)CC1c1ccccc1F (stereo not given) | – | 83 | – | – | – | –
COc1ccc(OCC(O)Cn2c(N)nc3c2c(=O)[nH]c(=O)n3C)cc1 (stereo not given) | – | 61 | – | – | – | –
CC(=O)c1cccc(OCc2cc(C(=O)N3CCSCC3)no2)c1 | – | – | – | – | – | –
O=C(O)CCNc1cc(N2CCN(C(=O)c3ccco3)CC2)c2noc3c2c1C(=O)c1ccccc1-3 | – | – | – | + | 101 | –
CC(C)(C)OC(=O)CNC(=O)c1[nH]cnc1C(=O)NCCCCCNC(=O)OC(C)(C)C | 74 | – | – | – | – | –
COC(=O)c1c(-c2ccc(N(C)C)cc2)oc2c1C(OC)CCC2 (stereo not given) | – | · | · | · | · | ·
O=C(Nc1cccc(O)c1)c1cccc(C(=O)Nc2cccc(O)c2)c1 | – | – | – | – | – | –
CCN1C/C(=C\c2cccc(C)c2)c2nc3ccccc3c(C(=O)O)c2C1 | · | – | · | + | ? | ·
CCN1CCN(c2cc(N3CCN(C(=O)c4ccco4)CC3)c3c4c(onc24)-c2ccccc2C3=O)CC1 | – | – | – | + | 94 | –
Cc1n[nH]c(=S)n1-c1ccccc1 | – | 89.5 | – | – | – | –
CC12CCC(=O)C=C1CCC1C2C(O)CC2(C)C1CCC2(O)C(=O)COC(=O)CCC1CCCC1 (stereo not given) | – | · | – | · | · | ·
COc1cnn(-c2ccc(C)cc2)c(=O)c1SCc1ccccc1 | – | 80.7 | – | – | – | –
COc1cc(NC(=O)c2cc(S(=O)(=O)N3CCc4ccccc43)cn2C)cc(OC)c1OC | – | 65 | – | – | – | –
CCn1c(COc2ccc(C)cc2)nnc1SCc1ccc(C#N)cc1 | – | 94 | – | – | – | –
CCOC(=O)C1=C(C)NC(SCC(=O)OC)=C(C#N)C1c1ccc(C(=O)OC)cc1 (stereo not given) | – | – | – | – | – | –
Cc1ccc(OCC(=O)NC(=S)Nc2ccc(Br)c(C)n2)cc1 | – | 84 | – | – | – | –
CCOC(=O)C1(C)CCCCCN1C(=O)c1csnn1 (stereo not given) | – | · | – | · | · | ·
CCCCC1=CC2=C(c3ccco3)C(=O)C(C)(OC(=O)c3ccc(OC)cc3)C(=O)C2=CN1c1ccccc1 (stereo not given) | – | – | – | + | – | –
CN(C)c1ccc(NC(=O)c2cccc(N3C(=O)CCC3=O)c2)cc1 | – | 66 | – | – | – | –

Screening data: PubChem, several laboratories
